We go through nine compounds from PubChem BioAssay (Tox21).

Molecules are shown by their SMILES. Records with an inconclusive call do not appear. The source made the active and inactive calls. Unless noted, calls follow the shape of the dose curve; as a rule, active = well fitted curve in the direction sought with a large enough effect in the repeat runs; inconclusive = weak or mixed curves; inactive = no such curve, though single readings can be large; an effect the other way counts as inactive or inconclusive.

A short description of test [1]: qHTS assay for small molecules that induce genotoxicity in human embryonic kidney cells expressing luciferase-tagged ATAD5 (AID 651632). Also: nearly all actives have a fitted effect of over 15% in size. In a few lines: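 Luminescent reporter readout, HEK293T ATAD5-luc line: 16 hr drug exposure (37C, 5% CO2) followed by Amplite, 30 min RT.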
(In general: Quantitative high-throughput screening tests each substance at several concentrations.)

Test [2] in a line: qHTS assay for small molecules that induce genotoxicity in human embryonic kidney cells expressing luciferase-tagged ATAD5 - cell viability (AID 651634; calls by dose curve; also: nearly all actives have a fitted effect of over 25% in size; also: potency is read from the fitted curve at half-maximal effect). In outline:
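Viability read: CellTiter-Fluor fluorescence, 30 min at 37C. Cells: HEK293T, luciferase-tagged ATAD5. Exposure: 15.5 hr, 37C, 5% CO2, compound or DMSO vehicle.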

Test [3] is described as follows: qHTS assay for small molecule disruptors of the mitochondrial membrane potential - cell viability (AID 720634; calls by dose curve; also: nearly all actives have a fitted effect of over 20% in size; also: potency is read from the fitted curve at half-maximal effect). In a few lines: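 HepG2, 1 hr compound, 37 C. ATP luminescence via CellTiter-Glo, 30 min RT, same well as m-MPI.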
Test [4] in a line: qHTS assay for small molecule disruptors of the mitochondrial membrane potential (AID 720635). Also: potency is read from the fitted curve at half-maximal effect. In a few lines: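 Mitochondrial membrane potential tracked with Mito-MPS dye, red aggregates (ex 540/em 590 nm) against green monomers (ex 490/em 535 nm). Compound treatment 1 hr at 37C, dye 30 min in HepG2.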
Test [5] in a line: qHTS assay to test for compound auto fluorescence at 590 nm (red) in HepG2 cells (AID 720674). In outline: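 We screened compounds on adherent HepG2 cells, incubating them for an hour at 37 C in 5% CO2 before reading emission at 590 nm under 540 nm excitation; values reflect equivalence to Rose Bengal sodium fluorescence.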
Test [6] can be described thus: qHTS assay to test for compound auto fluorescence at 535 nm (green) in HepG2 cells (AID 720675).
Test [7] is described as follows: qHTS assay to test for compound auto fluorescence at 460 nm (blue) in HEK293 cells (AID 720678). In a few lines: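 Blue read-out at excitation 405 nm and emission 460 nm follows overnight compound exposure of HEK293 cells at 37C in 5% CO2. Activity is given as auto fluorescence equivalency to triamterene.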
Test [8] can be described thus: qHTS assay to test for compound auto fluorescence at 590 nm (red) in HEK293 cells (AID 720679). In outline: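 Red channel, Ex/Em 540/590nm; signal expressed as equivalency to Rose Bengal sodium. HEK293, 2,000 cells/well, 10% dialyzed FBS; 23 nL compound pinned after 4-5 hr attachment; overnight 37C/5% CO2 before reading.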
A short description of test [9]: qHTS assay to test for compound auto fluorescence at 535 nm (green) in HEK293 cells (AID 720680).
Test [10] is described as follows: qHTS assay to test for compound auto fluorescence at 460 nm (blue) in HEK293 cell free culture (AID 720681). In outline: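 Blue fluorescence (Ex 405/Em 460 nm, triamterene-equivalent) was read immediately after pin transfer of compound or DMSO into medium (DMEM, 10% FBS) without cells.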
The nature of test [11]: qHTS assay to test for compound auto fluorescence at 590 nm (red) in HEK293 cell free culture (AID 720683). In a few lines: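 Red-channel autofluorescence of compounds in culture medium (DMEM, 10% FBS), no cells, measured at 540/590 nm. Rose Bengal sodium is the reference fluorophore for equivalence.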
Test [12] is described as follows: qHTS assay to test for compound auto fluorescence at 590 nm (red) in HepG2 cell free culture (AID 720684). In a few lines:
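Plate contents were MEM with 10% FBS plus test compound or DMSO, no cells. Fluorescence was recorded with 540 nm excitation and 590 nm emission.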

The nature of test [13]: qHTS assay to test for compound auto fluorescence at 460 nm (blue) in HepG2 cells (AID 720687). In a few lines:
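Blue-channel autofluorescence (Ex/Em 405/460 nm, triamterene-equivalent) was measured after 1 hr compound exposure at 37 C, 5% CO2. Cells were HepG2, plated overnight at 37 C in MEM plus 10% FBS.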

Test [14] can be described thus: qHTS assay to test for compound auto fluorescence at 535 nm (green) in HEK293 cell free culture (AID 720682). In a few lines: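 Compounds were pin-transferred into cell-free DMEM with 10% FBS, and green fluorescence was read at excitation 485 nm and emission 535 nm. Intensities were expressed as fluorescein-equivalent values.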
Test [15] can be described thus: qHTS assay to test for compound auto fluorescence at 460 nm (blue) in HepG2 cell free culture (AID 720685). In outline: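 Compound (23 nL) or DMSO pinned into cell-free MEM with 10% FBS; blue fluorescence read at 405/460 nm excitation/emission, expressed as auto-fluorescence equivalency to triamterene.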
Test [16] is described as follows: qHTS assay to test for compound auto fluorescence at 535 nm (green) in HepG2 cell free culture (AID 720686).
For test [17], the target named is Glucocorticoid receptor (Homo sapiens) (UniProt P04150). The experiment in a line: qHTS assay to identify small molecule agonists of the glucocorticoid receptor (GR) signaling pathway (AID 720691; active = well fitted activation curve with a large enough effect in the signal ratio in the repeat runs, not every such curve was filed as active; the % refers to the signal ratio). In a few lines:
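qHTS in GR-bla HeLa cells: 4 h settling at 37 C/5% CO2, 18 h compound incubation at 37 C, 2 h LiveBLAzer B/G FRET substrate at room temperature, fluorescence intensity measured.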

The target is the same in test [18]. Put plainly: qHTS assay to identify small molecule antagonists of the glucocorticoid receptor (GR) signaling pathway (AID 720692; active = well fitted inhibition curve with a large enough effect in the signal ratio in the repeat runs, not every such curve was filed as active; the % refers to the signal ratio). In a few lines: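 Inhibition of glucocorticoid signalling is measured in HeLa cells with a GRE-controlled beta-lactamase reporter; cells are co-treated with compound and 5 nM dexamethasone (final) for 18 h before FRET substrate readout.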

A short description of test [19]: qHTS assay for small molecule agonists of the p53 signaling pathway - cell viability (AID 651633; calls by dose curve;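 also: p53RE-bla HCT reporter cells with a stable beta-lactamase p53 reporter; series mostly up to about 83 µM; nearly all actives have a fitted effect of over 30% in size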). In outline: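 Viability counter-read: CellTiter-Glo luminescence (30 min, room temperature) in the same p53RE-bla plates. These plates had been exposed to compounds for 16 h at 37 C.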

Chain of Glucocorticoid receptor (Homo sapiens) (P04150 whole entry, looked up): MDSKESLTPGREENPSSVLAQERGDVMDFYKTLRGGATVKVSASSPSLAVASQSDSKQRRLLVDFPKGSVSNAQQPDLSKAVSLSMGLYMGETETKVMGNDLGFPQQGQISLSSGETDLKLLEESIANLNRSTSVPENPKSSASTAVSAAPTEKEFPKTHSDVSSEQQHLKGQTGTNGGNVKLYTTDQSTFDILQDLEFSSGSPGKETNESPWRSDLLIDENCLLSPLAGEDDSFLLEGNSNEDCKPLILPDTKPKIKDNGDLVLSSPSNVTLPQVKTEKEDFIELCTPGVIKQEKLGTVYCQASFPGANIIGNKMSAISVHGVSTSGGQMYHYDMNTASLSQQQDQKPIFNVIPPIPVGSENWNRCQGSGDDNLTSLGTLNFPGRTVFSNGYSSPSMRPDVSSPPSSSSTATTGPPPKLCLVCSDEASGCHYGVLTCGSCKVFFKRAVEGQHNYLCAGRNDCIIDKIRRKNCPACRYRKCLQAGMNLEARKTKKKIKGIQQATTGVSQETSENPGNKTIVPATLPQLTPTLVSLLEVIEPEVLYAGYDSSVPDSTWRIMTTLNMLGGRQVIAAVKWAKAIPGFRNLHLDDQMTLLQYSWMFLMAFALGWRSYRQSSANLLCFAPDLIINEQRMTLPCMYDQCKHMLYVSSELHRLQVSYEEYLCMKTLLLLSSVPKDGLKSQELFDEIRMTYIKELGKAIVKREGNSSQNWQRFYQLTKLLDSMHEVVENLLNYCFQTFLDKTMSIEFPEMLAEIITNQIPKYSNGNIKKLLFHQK

For the compound `Nc1c(Br)cc([N+](=O)[O-])cc1[N+](=O)[O-]`, the Potency result in test [1] is “inactive”. Besides, the Potency in [2] is 49.1 µM (active); in [3], 61.8 µM (active); in test [4], 8.73 µM (active). For the same compound, the result in test [5], in test [6], in test [7], in [8], in [9] and in test [10] was inactive. Moreover, the compound was classed as inactive in test [11], in test [12] and in [13].

For the compound `CCN(CC)CCOC(=O)C(C)(c1ccccc1)c1ccccc1`, the Potency entry in [1] and in [3] was “inactive” each time. In addition, the result in test [5], in test [6], in test [8], in test [9], in test [10] and in [14] was inactive. For the same compound, the compound was called inactive in test [11], in test [12], in test [15] and in [13].

Regarding `CCOP(=O)(N=C1SCCS1)OCC`, the Potency entry in [1], in [2], in test [3] and in test [18] was “inactive” each time. Besides, the compound was called inactive in [5], in test [6], in test [7], in test [8], in test [10] and in test [14]. Also, the compound was classed as inactive in test [11], in test [12], in test [15], in test [16], in test [13] and in test [17].

Take `CCCSP(=S)(OCC)Oc1ccc(Cl)cc1Cl` (stereo not given): the Potency result in test [1] and in [18] was “inactive” in each case. Besides, the call in test [5], in test [6], in test [7], in [8], in [9] and in [10] was inactive. Further, the compound was called inactive in [14], in test [11], in [12], in test [16], in test [13] and in test [17].

Consider `CCOC(=O)NC(=S)Nc1ccccc1NC(=S)NC(=O)OCC`, for which, in [1], the Potency entry was “inactive”. Further, the result in [5], in test [6], in test [7], in test [8], in test [9] and in test [10] was inactive. Moreover, the compound was classed as inactive in test [11], in [12], in [15], in test [16], in [13] and in [17].

For `C(CCOCC1CO1)COCC1CO1` (stereo not given), the Potency entry in [19], in [2], in test [3] and in test [4] was “inactive” throughout. Moreover, the outcome in [5], in test [6], in [7], in [8], in [9] and in test [10] was inactive. In addition, the outcome in [14], in test [11], in test [12], in test [15], in test [16] and in [13] was inactive. Moreover, the compound was called inactive in test [17].

`CNC(=O)N(C)c1nc2ccccc2s1`: the Potency result in test [2], in test [3], in test [4] and in test [18] was “inactive” throughout. Besides, the call in [5], in test [6], in [8], in test [9], in test [10] and in test [14] was inactive. For the same compound, the result in test [11], in test [12], in test [16], in test [13] and in test [17] was inactive.

As for `O=[N+]([O-])c1cccc2cccnc12`, the call in test [5], in [6], in test [7], in test [8], in [9] and in [10] was inactive. The result in test [14], in test [11], in [12], in test [15], in test [16] and in test [13] was inactive. Moreover, the outcome in test [17] was inactive. In addition, in test [18], the Potency result is “inactive”.

Turning to `COC(=O)C(C)Oc1ccc(Oc2ccc(Cl)cc2Cl)cc1` (stereo not given), the Potency entry in test [1], in [2] and in test [3] was “inactive” throughout. The outcome in test [5], in test [6], in test [7], in [8], in test [9] and in [10] was inactive. Besides, the compound was called inactive in test [14], in [11], in test [12], in test [15], in [16] and in test [13]. For the same compound, the compound was called inactive in test [17].
